Source: PubChem BioAssay AID1347426 (Functional Genomics Laboratory (NCATS/FGL), 2020)
Out of some 31,000 sequences screened, about 1,400 (4.5%) were called active. Many of the other results were omitted from the sample, so actives are more common in it than they were. A number with no mark means an inactive call.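 Rule for the calls: active = median seed-adjusted z-score above 1 or below -1; inactive = the rest.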

assay: Novel Modifiers of Survival Motor Neuron (SMN) Protein: Gene Identification via Genome-wide siRNA Screen; conditions: HEK293T SMN2-luciferase reporter, siRNA knockdown, 72 h; actives lie on both sides;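 note: luminescence tracks full-length SMN protein made from the SMN2 reporter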
Summary of the method: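 Luciferase signal, proportional to full-length SMN made from an SMN2 cDNA reporter in stable HEK293T cells, was read 72 h after siRNA reverse transfection. Values were expressed as MAD scores after non-targeting-control normalization and log10 conversion; seed analysis flagged off-targets.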

Sequence | median seed-adjusted z-score
CUAGAGUCGCUGUUGAAGATT against DRAP1 | 1.08 (active)
GGAACACGCUGACAGGACATT against FZR1 | 0.729
GAAUGGUCCUAUAUCUCAATT against LARP5 | -0.144
GUGUAGGGAUAGUUACCAATT against ZNF518A | -0.252
GCAAGACAAGUGAAGUCAATT against CNBP | -1.14 (active)
GAUGCAUCAUCUGAAUAAATT against CPA6 | 0.343
CUAUAAGUCUAGUAGCAAATT against WNK2 | 0.212
GAGCUGACGUGUACUCAUATT against USP5 | 0.596
GCUUUGGAAGAAUACGUUATT against NR2F2 | 0.129
GAGACAACCUGCAACGACATT against GDI1 | 0.198
AGAGGUACGUCUACAGUAUTT against F2R | -0.392
CCGACUACUCCAACGAGAATT against MASP2 | -0.137
GGAUCAAUACUCCAACAAATT against ZNF281 | 1.19 (active)
GUCACGUCUUGAUACCUCUTT against ACAD8 | 1.06 (active)
CAACCAUCCCAUGUCUGUUTT against NMNAT2 | -1.58 (active)
GCAUAAGAGGGAAUUCACATT against TAGLN | 0.0485
CUGGUACAGUGAUCGGGAATT against PCDH12 | 0.0177
GGGUCGACCUAUUUCCGAATT against DYSF | -0.23
GAGCUAUAGUAAUUGCUCUTT against MIF4GD | 0.373
GGAAACUCGUGGACUAUGATT against BIN2 | 0.205
GUCCUGUCUUGAUUAAAUUTT against CHST7 | 0
CAGUGGGAACGACAACUUUTT against HNRPA1P4 | -0.906
AGACAAAGAUUGAUAAACATT against SLC24A3 | 0.0177
GGACUACACGUACUUCUCATT against KIRREL3 | -0.206
GAAACUGGACAGUAAGAAATT against HDAC4 | -0.0988
GGCUUUUAGCCUGAAGAAATT against PRDM5 | -0.463
GAAUGUGACAAUACAUUUATT against ZNF431 | 0.00537

Sequence | median seed-adjusted z-score
GCCUUGUCGAAUUCUGUCATT against FOXO3 | -0.712
CUGUGAAAAUGGGACGGGATT against NDUFA6 | -0.457
CCAUGGAUAUGGAAACCCATT against ALPK3 | 0.365
CACGGAUUCUUGUUGGAAATT against RAB33B | -0.758
GUAUCAUGCCCAUCUGAAATT against ZMAT4 | -0.0468
CCUGUUUCCGUGAAGAAAATT against CXCR4 | -0.347
AGGCAUAUCUUGAAGAACATT against CIP29 | -1.18 (active)
CGUUGUCACUGAGAUCACATT against AVIL | -0.127
CAAGAGGGUUUUUACCAUATT against SEC11C | 0.508
AGUACUUUGUAUUGGGAUATT against RCE1 | -1.19 (active)
GCUCCUGGAGUUAAGCUUATT against SPINK2 | -0.431
GAAUCAGAAUACGUAGGAATT against PCDHA2 | 0.803
CCUGGAAACUACAAGCCCATT against SIRT3 | -0.341
GGCAGAUGAUGGUAUCACATT against CNGA4 | 0.125
AUACUACGUUGAUUACAAATT against LRRTM1 | -0.528
GGAACGCAGUCGGAUCUCATT against RHOU | -1.44 (active)
CACAAUGAGUUAACUGAUATT against LILRB4 | -0.104
CACUCGCAGUUAAUAUCAUTT against AZIN1 | -1.14 (active)
CGGCUGGGUCUGUACCAAATT against TLX2 | -0.182
CAGCCUUAAUGGACACGAATT against MFGE8 | 0.0367
CAACUUCACUCAGAACCCATT against MARCO | 0.137
GAUUGCAGCCAAUCCCUUUTT against TBX6 | 0.144
GAACCUUCGGGAGAACCUUTT against FKBPL | -1.11 (active)
CCUCAUUUGUCUACACCAUTT against RAD51L1 | 0
CAAUGGACAGAAUACACUUTT against ZNF614 | 0.0971
CCGGCUUCCUCAUUACCUUTT against SLC2A14 | -1.09 (active)
ACUUAGUCAUCAUCAAGUATT against GK | -0.474
